# Measurements: article PMC7862700, “An all-to-all approach to the identification of sequence-specific readers for epigenetic DNA modifications on cytosine”
# Legend:
# Test in all cases: DAPPL (digital affinity profiling via proximity ligation, sequencing); 10 mM Tris-HCl pH 7.5, 50 mM NaCl, 1 mM DTT, 4% glycerol, room temperature, 30 min; GST-TFs on glutathione beads, 16-mer random dsDNA library, 0.1% formaldehyde crosslink after washing; high values mean tight binding
# FLI1 = molecular target: T1, FLI1 (Homo sapiens, UniProt Q01543 1-452); settings: protein: recombinant; tags: N-terminal GST; dsDNA, one strand shown
# T1 sequence: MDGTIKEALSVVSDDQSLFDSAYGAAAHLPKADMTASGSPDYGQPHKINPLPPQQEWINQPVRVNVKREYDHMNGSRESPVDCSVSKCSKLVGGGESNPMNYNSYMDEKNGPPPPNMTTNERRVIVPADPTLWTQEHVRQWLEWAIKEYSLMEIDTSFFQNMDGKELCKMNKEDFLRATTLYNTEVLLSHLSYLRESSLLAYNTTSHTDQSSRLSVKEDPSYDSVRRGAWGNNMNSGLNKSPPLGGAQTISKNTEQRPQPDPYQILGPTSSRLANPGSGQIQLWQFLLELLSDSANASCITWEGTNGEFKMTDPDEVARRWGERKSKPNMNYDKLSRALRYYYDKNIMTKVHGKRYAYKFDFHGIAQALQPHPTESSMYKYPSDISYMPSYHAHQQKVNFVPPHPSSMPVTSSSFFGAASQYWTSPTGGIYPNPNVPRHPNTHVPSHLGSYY
# Procedure, shortened: (§1)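 GST fusions of human transcription factors were expressed in yeast and captured with glutathione beads. Once given DNA barcodes and pooled alongside a tag-only sample, they were incubated for 30 min at room temperature with 200 nmole of a random double-stranded 16-mer DNA library in Tris/NaCl/DTT/glycerol buffer, then washed, crosslinked (0.1% formaldehyde), proximity-ligated, PCR-amplified and sequenced on an Illumina NextSeq500. The binding signal of each hexamer is its read frequency for a factor divided by its frequency for the tag-only sample.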
# ELK1 = molecular target: T2, ELK1 (Homo sapiens, UniProt P19419 1-428); settings: protein: recombinant; tags: N-terminal GST; dsDNA, one strand shown
# T2 sequence: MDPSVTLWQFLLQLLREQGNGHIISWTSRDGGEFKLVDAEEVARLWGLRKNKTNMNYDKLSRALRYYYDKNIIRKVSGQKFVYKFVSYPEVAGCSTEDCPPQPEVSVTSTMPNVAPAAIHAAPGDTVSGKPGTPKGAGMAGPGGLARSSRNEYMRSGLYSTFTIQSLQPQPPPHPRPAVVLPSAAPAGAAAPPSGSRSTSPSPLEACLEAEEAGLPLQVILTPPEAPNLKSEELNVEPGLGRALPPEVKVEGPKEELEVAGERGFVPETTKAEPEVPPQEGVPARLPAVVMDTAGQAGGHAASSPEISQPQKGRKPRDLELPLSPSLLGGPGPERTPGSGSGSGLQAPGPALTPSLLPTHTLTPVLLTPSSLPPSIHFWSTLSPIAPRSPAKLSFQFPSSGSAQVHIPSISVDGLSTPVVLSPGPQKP
# Procedure, shortened: as §1
# GABPA = molecular target: T3, GABPA (Homo sapiens, UniProt Q06546 1-454); settings: protein: recombinant; tags: N-terminal GST; dsDNA, one strand shown
# T3 sequence: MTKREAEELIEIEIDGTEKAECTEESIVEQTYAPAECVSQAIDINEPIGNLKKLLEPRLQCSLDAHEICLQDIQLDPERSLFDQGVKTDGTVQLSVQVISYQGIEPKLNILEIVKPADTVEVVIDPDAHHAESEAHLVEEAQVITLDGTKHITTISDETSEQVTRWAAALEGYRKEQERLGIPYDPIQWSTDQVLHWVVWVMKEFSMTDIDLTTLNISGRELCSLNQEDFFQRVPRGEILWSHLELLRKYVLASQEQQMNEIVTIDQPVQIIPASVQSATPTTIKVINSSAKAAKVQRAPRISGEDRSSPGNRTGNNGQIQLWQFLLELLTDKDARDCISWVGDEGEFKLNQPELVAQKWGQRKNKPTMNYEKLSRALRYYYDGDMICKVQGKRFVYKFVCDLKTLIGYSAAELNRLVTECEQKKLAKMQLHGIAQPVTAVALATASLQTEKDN
# Procedure, shortened: as §1
# ERG = molecular target: T4, ERG (Homo sapiens, UniProt P11308 1-479); settings: protein: recombinant; tags: N-terminal GST; dsDNA, one strand shown
# T4 sequence: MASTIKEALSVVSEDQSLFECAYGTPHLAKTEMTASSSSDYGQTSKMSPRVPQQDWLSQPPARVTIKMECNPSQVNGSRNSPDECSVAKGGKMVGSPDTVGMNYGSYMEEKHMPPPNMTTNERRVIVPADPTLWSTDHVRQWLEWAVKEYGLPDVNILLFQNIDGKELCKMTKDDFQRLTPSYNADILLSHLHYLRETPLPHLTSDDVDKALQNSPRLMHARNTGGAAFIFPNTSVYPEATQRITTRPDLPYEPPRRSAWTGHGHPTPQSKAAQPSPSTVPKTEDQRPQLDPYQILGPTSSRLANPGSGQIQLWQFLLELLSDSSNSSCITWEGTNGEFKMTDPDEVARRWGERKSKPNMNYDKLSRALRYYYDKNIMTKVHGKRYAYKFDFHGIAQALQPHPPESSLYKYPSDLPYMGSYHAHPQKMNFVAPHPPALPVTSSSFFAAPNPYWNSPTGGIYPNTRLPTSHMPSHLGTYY
# Procedure, shortened: as §1
# ELF1 = ELF1 (Homo sapiens, UniProt P32519 1-619); settings: protein: recombinant; tags: N-terminal GST; dsDNA, one strand shown
# Procedure, shortened: as §1
# EHF = molecular target: T5, EHF (Homo sapiens, UniProt Q9NZC4 1-300); settings: protein: recombinant; tags: N-terminal GST; dsDNA, one strand shown
# T5 sequence: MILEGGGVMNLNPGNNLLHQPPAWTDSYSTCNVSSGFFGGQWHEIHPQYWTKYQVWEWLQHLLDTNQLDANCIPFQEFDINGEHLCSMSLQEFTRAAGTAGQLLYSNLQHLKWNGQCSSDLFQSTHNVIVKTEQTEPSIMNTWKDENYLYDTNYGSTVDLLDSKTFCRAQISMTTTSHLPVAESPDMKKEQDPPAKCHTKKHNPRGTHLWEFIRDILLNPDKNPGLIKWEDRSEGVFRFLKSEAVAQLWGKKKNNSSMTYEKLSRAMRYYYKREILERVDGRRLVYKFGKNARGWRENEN
# Procedure, shortened: as §1
# SPI1 = SPI1 (Homo sapiens, UniProt P17947 1-270); settings: protein: recombinant; tags: N-terminal GST; dsDNA, one strand shown
# Procedure, shortened: as §1
# SPIB = SPIB (Homo sapiens, UniProt Q01892 1-262); settings: protein: recombinant; tags: N-terminal GST; dsDNA, one strand shown
# Procedure, shortened: as §1
# ELK3 = molecular target: T6, ELK3 (Homo sapiens, UniProt P41970 1-407); settings: protein: recombinant; tags: N-terminal GST; dsDNA, one strand shown
# T6 sequence: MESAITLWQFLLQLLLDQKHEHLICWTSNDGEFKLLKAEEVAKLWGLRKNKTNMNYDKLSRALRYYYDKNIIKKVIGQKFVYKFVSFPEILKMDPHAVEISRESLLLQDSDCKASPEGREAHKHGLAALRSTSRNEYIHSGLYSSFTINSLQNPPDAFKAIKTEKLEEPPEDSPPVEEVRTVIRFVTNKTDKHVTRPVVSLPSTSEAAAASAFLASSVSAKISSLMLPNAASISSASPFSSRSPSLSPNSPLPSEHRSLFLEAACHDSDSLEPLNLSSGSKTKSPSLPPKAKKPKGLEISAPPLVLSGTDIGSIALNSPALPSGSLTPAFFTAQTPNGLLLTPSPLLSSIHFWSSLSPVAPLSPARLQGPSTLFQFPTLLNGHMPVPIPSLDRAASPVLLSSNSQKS
# Procedure, shortened: as §1
# FEV = molecular target: T7, FEV (Homo sapiens, UniProt Q99581 1-238); settings: protein: recombinant; tags: N-terminal GST; dsDNA, one strand shown
# T7 sequence: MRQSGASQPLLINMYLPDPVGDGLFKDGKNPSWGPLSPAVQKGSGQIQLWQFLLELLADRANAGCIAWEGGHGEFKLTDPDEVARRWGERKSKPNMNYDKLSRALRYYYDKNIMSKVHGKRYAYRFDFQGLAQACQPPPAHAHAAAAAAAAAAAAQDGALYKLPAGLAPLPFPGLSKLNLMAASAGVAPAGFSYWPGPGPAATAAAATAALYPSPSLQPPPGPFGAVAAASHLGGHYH
# Procedure, shortened: as §1
# ETV5 = ETV5 (Homo sapiens, UniProt P41161 1-510); settings: protein: recombinant; tags: N-terminal GST; dsDNA, one strand shown
# Procedure, shortened: as §1
# HSF1 = HSF1 (Homo sapiens, UniProt Q00613 1-529); settings: protein: recombinant; tags: N-terminal GST; chain copies: 3; dsDNA, one strand shown
# Procedure, shortened: as §1
# SPIC = molecular target: T8, SPIC (Homo sapiens, UniProt Q8N5J4 1-248); settings: protein: recombinant; tags: N-terminal GST; dsDNA, one strand shown
# T8 sequence: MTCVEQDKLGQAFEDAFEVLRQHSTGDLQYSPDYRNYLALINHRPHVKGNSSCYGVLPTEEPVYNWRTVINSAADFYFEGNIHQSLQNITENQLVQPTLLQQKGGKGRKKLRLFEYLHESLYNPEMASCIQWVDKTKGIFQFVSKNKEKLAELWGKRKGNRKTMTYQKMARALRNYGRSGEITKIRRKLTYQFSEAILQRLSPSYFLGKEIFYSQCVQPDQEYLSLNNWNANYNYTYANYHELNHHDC
# Procedure, shortened: as §1
# ELF4 = ELF4 (Homo sapiens, UniProt Q99607 1-663); settings: protein: recombinant; tags: N-terminal GST; dsDNA, one strand shown
# Procedure, shortened: as §1
# ELK4 = molecular target: T9, ELK4 (Homo sapiens, UniProt P28324-2 1-405); settings: protein: recombinant; tags: N-terminal GST; dsDNA, one strand shown
# T9 sequence: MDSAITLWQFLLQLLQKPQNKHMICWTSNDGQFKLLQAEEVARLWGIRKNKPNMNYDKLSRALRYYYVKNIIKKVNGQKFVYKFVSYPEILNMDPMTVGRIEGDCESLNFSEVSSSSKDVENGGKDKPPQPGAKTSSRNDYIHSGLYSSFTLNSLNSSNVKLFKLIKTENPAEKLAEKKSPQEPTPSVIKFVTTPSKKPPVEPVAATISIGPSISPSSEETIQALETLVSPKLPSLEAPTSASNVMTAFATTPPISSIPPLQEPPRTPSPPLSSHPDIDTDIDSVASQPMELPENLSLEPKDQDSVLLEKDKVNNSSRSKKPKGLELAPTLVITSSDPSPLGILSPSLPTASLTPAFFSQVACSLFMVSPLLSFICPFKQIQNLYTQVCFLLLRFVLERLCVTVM
# Procedure, shortened: as §1
# ETV2 = molecular target: T10, ETV2 (Homo sapiens, UniProt O00321 1-342); settings: protein: recombinant; tags: N-terminal GST; dsDNA, one strand shown
# T10 sequence: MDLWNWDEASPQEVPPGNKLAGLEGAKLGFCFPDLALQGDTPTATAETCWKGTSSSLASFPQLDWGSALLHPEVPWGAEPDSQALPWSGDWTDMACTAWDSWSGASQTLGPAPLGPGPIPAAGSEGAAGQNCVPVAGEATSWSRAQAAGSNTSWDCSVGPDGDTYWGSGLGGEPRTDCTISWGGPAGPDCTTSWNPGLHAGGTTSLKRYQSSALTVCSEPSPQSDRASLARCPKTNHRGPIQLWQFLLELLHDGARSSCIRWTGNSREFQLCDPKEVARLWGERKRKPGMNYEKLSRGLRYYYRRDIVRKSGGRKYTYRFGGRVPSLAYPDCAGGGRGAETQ
# Procedure, shortened: as §1
# ELF3 = molecular target: T11, ELF3 (Homo sapiens, UniProt P78545 1-371); settings: protein: recombinant; tags: N-terminal GST; dsDNA, one strand shown
# T11 sequence: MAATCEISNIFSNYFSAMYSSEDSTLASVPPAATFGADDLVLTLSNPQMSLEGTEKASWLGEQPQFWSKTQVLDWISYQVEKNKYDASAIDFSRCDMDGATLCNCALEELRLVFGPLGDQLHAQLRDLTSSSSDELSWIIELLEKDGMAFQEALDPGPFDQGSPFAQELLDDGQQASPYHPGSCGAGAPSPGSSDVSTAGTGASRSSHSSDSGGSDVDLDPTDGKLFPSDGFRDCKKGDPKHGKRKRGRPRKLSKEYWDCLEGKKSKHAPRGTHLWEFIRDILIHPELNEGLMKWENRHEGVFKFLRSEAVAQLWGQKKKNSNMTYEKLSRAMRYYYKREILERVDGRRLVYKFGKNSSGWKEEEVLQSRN
# Procedure, shortened: as §1
# CRX = CRX (Homo sapiens, UniProt O43186 1-299); settings: protein: recombinant; tags: N-terminal GST; dsDNA, one strand shown
# Procedure, shortened: as §1
# ETV1 = ETV1 (Homo sapiens, UniProt P50549 1-477); settings: protein: recombinant; tags: N-terminal GST; dsDNA, one strand shown
# Procedure, shortened: as §1
# SPIB, sequence (Q01892 whole entry): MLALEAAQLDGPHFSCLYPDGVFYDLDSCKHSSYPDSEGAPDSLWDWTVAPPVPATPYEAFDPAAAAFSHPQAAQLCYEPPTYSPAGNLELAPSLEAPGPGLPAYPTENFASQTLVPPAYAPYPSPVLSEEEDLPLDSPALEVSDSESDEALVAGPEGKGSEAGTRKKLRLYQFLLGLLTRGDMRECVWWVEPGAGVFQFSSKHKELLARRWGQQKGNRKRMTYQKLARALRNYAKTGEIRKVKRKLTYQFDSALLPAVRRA
# ELF1, sequence (P32519 whole entry): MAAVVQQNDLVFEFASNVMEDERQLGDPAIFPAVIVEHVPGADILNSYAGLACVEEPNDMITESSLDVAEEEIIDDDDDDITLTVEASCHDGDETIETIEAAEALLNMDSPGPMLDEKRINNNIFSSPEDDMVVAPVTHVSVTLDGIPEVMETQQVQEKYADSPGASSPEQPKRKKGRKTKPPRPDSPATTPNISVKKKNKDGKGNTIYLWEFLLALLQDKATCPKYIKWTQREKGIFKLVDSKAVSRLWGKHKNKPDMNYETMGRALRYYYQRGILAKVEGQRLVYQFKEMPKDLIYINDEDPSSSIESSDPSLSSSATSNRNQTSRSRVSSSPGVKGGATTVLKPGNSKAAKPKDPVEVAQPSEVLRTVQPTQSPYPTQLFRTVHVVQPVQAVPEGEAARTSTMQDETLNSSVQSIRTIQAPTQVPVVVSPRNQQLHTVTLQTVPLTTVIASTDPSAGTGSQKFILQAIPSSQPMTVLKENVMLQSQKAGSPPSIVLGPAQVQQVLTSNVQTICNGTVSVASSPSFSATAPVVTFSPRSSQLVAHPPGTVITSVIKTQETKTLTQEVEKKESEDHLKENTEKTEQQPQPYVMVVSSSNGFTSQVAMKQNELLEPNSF
# CRX, sequence (O43186 whole entry): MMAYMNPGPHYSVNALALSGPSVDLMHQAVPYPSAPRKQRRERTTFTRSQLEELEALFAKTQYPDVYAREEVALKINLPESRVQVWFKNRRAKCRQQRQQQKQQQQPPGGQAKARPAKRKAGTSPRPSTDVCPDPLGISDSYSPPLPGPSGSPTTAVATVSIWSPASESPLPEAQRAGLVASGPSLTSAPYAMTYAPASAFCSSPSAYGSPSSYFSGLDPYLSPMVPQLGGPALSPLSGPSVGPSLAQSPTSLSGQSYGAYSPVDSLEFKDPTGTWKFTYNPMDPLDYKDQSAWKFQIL
# ELF4, sequence (Q99607 whole entry): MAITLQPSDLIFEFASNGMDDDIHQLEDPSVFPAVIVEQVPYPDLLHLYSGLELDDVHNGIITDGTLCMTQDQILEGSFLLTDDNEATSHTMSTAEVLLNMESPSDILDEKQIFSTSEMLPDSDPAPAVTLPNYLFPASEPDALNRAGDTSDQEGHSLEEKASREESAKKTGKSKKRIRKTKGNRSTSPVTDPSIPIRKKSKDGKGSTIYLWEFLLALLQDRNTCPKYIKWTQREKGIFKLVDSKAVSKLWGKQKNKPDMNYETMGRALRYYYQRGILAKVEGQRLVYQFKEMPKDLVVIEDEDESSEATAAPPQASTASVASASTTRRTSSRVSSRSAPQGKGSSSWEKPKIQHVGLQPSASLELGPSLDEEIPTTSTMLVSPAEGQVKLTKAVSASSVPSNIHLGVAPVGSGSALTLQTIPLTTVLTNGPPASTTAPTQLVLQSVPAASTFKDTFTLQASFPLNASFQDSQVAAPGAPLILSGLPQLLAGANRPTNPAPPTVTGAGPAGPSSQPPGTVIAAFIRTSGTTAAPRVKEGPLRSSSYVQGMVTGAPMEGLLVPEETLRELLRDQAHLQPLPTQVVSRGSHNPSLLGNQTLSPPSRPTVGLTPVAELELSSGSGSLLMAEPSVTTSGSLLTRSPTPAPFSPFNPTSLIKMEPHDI
# ETV5, sequence (P41161 whole entry): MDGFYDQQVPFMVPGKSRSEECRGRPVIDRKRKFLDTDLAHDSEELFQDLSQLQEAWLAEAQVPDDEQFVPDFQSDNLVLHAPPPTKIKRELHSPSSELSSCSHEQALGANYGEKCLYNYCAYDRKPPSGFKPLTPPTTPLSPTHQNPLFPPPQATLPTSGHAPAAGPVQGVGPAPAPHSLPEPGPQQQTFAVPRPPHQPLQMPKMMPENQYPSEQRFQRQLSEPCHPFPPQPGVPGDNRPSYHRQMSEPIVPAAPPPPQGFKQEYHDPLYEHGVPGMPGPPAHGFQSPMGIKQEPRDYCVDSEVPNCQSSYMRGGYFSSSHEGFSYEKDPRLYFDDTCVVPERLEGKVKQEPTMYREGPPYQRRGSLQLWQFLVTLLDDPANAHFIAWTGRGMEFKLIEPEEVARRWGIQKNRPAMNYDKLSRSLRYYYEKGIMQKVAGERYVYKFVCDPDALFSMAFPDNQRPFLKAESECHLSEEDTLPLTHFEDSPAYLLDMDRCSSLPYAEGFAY
# ETV1, sequence (P50549 whole entry): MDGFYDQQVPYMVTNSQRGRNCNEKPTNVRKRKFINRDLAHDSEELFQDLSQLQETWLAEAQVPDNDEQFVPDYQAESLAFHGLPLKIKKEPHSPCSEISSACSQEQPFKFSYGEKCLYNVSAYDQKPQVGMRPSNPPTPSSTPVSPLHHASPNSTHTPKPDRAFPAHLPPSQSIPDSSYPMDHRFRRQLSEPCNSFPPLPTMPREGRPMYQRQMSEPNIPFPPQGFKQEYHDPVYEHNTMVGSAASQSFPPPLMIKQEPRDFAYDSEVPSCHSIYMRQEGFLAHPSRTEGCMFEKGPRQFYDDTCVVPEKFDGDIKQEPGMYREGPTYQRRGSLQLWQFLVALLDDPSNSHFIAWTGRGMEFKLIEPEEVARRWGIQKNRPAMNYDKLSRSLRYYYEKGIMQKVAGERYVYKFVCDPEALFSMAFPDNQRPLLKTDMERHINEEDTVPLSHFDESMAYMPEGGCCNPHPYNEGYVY
# HSF1, sequence (Q00613 whole entry): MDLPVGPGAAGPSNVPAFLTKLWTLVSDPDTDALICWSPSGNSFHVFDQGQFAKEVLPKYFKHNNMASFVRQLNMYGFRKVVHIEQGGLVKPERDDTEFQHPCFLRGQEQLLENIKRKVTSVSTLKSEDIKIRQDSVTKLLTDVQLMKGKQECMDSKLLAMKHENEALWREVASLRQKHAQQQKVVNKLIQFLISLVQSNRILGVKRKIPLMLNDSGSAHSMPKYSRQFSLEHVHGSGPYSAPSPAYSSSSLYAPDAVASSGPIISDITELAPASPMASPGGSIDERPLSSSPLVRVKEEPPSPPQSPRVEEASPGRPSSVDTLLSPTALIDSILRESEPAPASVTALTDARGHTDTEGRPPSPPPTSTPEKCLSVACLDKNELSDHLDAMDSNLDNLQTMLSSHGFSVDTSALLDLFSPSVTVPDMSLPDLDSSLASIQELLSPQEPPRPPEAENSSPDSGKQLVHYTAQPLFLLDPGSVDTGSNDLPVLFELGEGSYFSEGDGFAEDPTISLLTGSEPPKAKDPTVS
sequence,measurement,setting,value
GAAATC,binding signal,FLI1,"1.38 fold enrichment (6-mer frequency, TF over GST control)"
same,binding signal,ELK1,"1.47 fold enrichment (6-mer frequency, TF over GST control)"
same,binding signal,GABPA,"1.34 fold enrichment (6-mer frequency, TF over GST control)"
same,binding signal,ERG,"1.65 fold enrichment (6-mer frequency, TF over GST control)"
same,binding signal,ELF1,"1.36 fold enrichment (6-mer frequency, TF over GST control)"
same,binding signal,EHF,"1.53 fold enrichment (6-mer frequency, TF over GST control)"
same,binding signal,SPI1,"1.4 fold enrichment (6-mer frequency, TF over GST control)"
same,binding signal,SPIB,"1.55 fold enrichment (6-mer frequency, TF over GST control)"
same,binding signal,ELK3,"1.42 fold enrichment (6-mer frequency, TF over GST control)"
same,binding signal,FEV,"2.32 fold enrichment (6-mer frequency, TF over GST control)"
same,binding signal,ETV5,"1.58 fold enrichment (6-mer frequency, TF over GST control)"
same,binding signal,HSF1,"1.23 fold enrichment (6-mer frequency, TF over GST control)"
same,binding signal,SPIC,"1.48 fold enrichment (6-mer frequency, TF over GST control)"
same,binding signal,ELF4,"1.42 fold enrichment (6-mer frequency, TF over GST control)"
same,binding signal,ELK4,"1.31 fold enrichment (6-mer frequency, TF over GST control)"
same,binding signal,ETV2,"1.45 fold enrichment (6-mer frequency, TF over GST control)"
same,binding signal,ELF3,"1.27 fold enrichment (6-mer frequency, TF over GST control)"
same,binding signal,CRX,"1.26 fold enrichment (6-mer frequency, TF over GST control)"
same,binding signal,ETV1,"1.5 fold enrichment (6-mer frequency, TF over GST control)"
